Compounds with a hit are over-represented: about 4.1% of the library has one in this group of screens.
DAX1 inh-1 – blocks DAX1 repression of SF-1 activated StAR promoter; HEK293T StAR-luciferase reporter, SF-1/DAX-1 repression relief; inhibition, % at 6.8 µM; 1.1% of 370,000 active; AID 652010;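 active means inhibition above the mean over all tested compounds plus 3 SD, cut at about 3.6% in these data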;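 further: 0% = DAX-1 cells with DMSO and 100% = cells lacking DAX-1 with DMSO; higher inhibition means more luminescence from relief of DAX-1 repression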
DAX1 inh-2 – NR0B1 (DAX1) inhibition; 0.99% of 340,000 active; P51843; inhibition, % at 6.75 µM; HEK293 Gal4-DAX1 luciferase reporter, luminescence;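 active means inhibition above the mean over all tested compounds plus 3 SD, cut at about 4.2% in these data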;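 further: 0% = DAX1-transfected cells with DMSO and 100% = empty-vector control cells with DMSO; inhibition shows as a rise in luminescence from relieved DAX1 repression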
Target sequence (P51843 207-470 limits assumed): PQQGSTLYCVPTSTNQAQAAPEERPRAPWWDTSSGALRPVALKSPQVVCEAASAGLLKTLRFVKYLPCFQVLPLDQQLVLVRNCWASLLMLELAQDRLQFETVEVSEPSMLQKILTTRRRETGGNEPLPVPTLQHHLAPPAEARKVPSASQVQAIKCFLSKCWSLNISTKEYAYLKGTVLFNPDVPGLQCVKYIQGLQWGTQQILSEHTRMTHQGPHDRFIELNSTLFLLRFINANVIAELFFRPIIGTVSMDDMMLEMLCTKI
hgDAF-12 ag – hgDAF-12 agonism, primary luciferase screen; HEK293 GAL4-hgDAF12 UAS-luciferase reporter, agonist luminescence; normalized to butyrate control; activation, % at 6.8 µM; 1.8% of 370,000 active; AID 687014;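 active means activation above a cutoff set at the mean of all screened compounds plus 3 SD, cut at about 10% in these data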;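 further: 0% = DMSO wells and 100% = sodium butyrate wells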
ssDAF-12 act – activates DAF-12 receptor from parasite S. stercoralis | HEK293 ssDAF-12/GRIP1 lit1-tk-luc reporter, luminescence; % of 3 µM dafachronic acid response | activation, % at 6.8 µM | 1% of 370,000 active | AID 652126;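 active means activation above the mean over all tested compounds plus 3 SD, cut at about 0.9% in these data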;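 further: 0% = DMSO-only wells and 100% = 3 µM delta7-dafachronic acid wells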
hcDAF12 agonist – activates DAF-12 receptor from parasite H. contortus; 1.4% of 370,000 active; activation, % at 6.8 µM; AID 652067; HEK293 hcDAF-12 lit1-tk-luc reporter, luminescence; 0% DMSO, 100% Δ7-dafachronic acid;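 active means activation above the mean of all tested compounds plus 3 SD, cut at about 5.5% in these data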;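 further: 100% = response to 3 µM Δ7-dafachronic acid high control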
Starred values were filed as active, the others as inactive; / = no result shown.

SMILES | DAX1 inh-1 | DAX1 inh-2 | hgDAF-12 ag | ssDAF-12 act | hcDAF12 agonist
O=C1OCC2=C1C(c1ccc(F)cc1)c1cc3c(cc1N2)OCO3 (stereo not drawn) | 4.2* | 0 | -5 | -1 | 0
CCOC(=O)c1c(-c2ccccc2)csc1NC(=O)c1ccc(S(=O)(=O)N2CCOCC2)cc1 | 0 | 2 | 11* | -1 | 0
CCOc1ccc2nc(N3CCCC(C(=O)NCCCN4CCOCC4)C3)sc2c1 (stereo not drawn) | 3 | 1 | 4 | -1 | 4
COC(=O)c1ccc(N2CCCCC2)c(N)c1 | 3.7* | 1 | 6 | -1 | 2
CCOC(=O)[C@]12CCCCC/C=C\1N(CCc1ccc(Cl)cc1)C(=O)[C@H]2CC(=O)N1CCCCC1 | -2 | / | -3 | -2 | -2
Cc1ccccc1NC(=O)OCCCN1C(=O)CCC12CCC(C)CC2 (stereo not drawn) | 2 | / | -1 | -1 | -2
O=C(Nc1ccc2c(c1)CCC2)c1c(F)cccc1Cl | 2 | 1 | 10 | 0 | 3
O=C(O)c1cc(=O)[nH]c2c(Cl)cccc12 | 0 | 0 | 2 | 1 | 5.8*
CCOc1ccc(/C=C/C(=O)N2CCOCC2)cc1OC | 0 | 0 | -1 | -1 | 0
C/C(CC(=O)Nc1ccc(C)c(Cl)c1)=N\NC(=O)c1ccco1 | 2 | 3 | 12* | 1.0* | 3
O=C(Nc1ccc(Br)cc1)OCCCN1CCC2(CCCCC2)C1=O | -2 | / | -3 | -2 | -3
O=C(Oc1ccc(-c2cnc3ccccc3n2)cc1)c1ccco1 | 3 | 4 | 10 | 0 | 5.6*
CCOC(=O)c1c(C)oc2cc(Cl)c(O)c(CN(C)C)c12 | 1 | -1 | 13* | -1 | -2
CCCCN1CCCOc2cc(Br)ccc2S1(=O)=O | 0 | / | -1 | 0 | 0
C[C@@H]1CN(C(=O)OC(C)(C)C)CCN1c1ccc(N2CC[C@@H](O)C2)c(C#N)c1 | -1 | / | -3 | -1 | -3
COC(=O)[C@@]12CCCCC=C1N(CCc1ccc(Cl)cc1)C(=O)[C@H]2CC(=O)NCc1cccc2ccccc12 | 0 | / | 0 | -1 | 0
C=CCn1c(C)cc(C(=O)COc2nncc3ccccc23)c1C | 2 | 1 | 13* | 0 | 1
O=C(Nc1cccnc1)c1ccc(N2CCCC2)c([N+](=O)[O-])c1 | 0 | 5.2* | 2 | -1 | 1
COC(=O)[C@]12C[C@H](CC(=O)NCc3cccs3)C(=O)N(Cc3ccccc3)C1=C[C@H](COCc1ccccc1)O[C@@H]2C | -1 | / | 11* | -1 | -2
C[C@H]1[C@H](c2ccccc2)Oc2cccc(NCCc3ccccc3)c2S(=O)(=O)N1Cc1ccc(F)cc1 | 1 | / | 3 | -1 | 0
COC(=O)C(Cc1c[nH]c2ccccc12)NC(=O)c1ccccc1Br (stereo not drawn) | 0 | 1 | 3 | 1.1* | 3
Cc1cnc(NC(=O)c2ccncc2)s1 | 2 | 0 | 9 | 0 | 5
O=C(c1ccccn1)C1CCCN(Cc2nc(Cc3cccc(F)c3)no2)C1 (stereo not drawn) | -1 | 4.4* | -5 | -1 | -3
CC(C)C[C@H](NC(=O)c1nccs1)C(=O)N1CCC[C@H]1C(=O)NCc1ccccc1 | -1 | / | 3 | -1 | -2
N#Cc1cccc(NC(=O)OCCCN2CCC3(CCCCC3)C2=O)c1 | -1 | / | -2 | -1 | -3
SMILES | DAX1 inh-1 | DAX1 inh-2 | hgDAF-12 ag | ssDAF-12 act | hcDAF12 agonist
Nc1[nH]c(C(=O)c2ccc(Cl)cc2)c(-c2ccc(Br)cc2)c1C(=O)NCCc1c[nH]c2ccccc12 | 0 | / | 0 | 1.0* | 2
O=C(/C=C/c1ccc([N+](=O)[O-])cc1)OCc1cnc(-c2ccccc2)o1 | 0 | 6.1* | 2 | -1 | 0
COc1ccc2nc3cc(Cl)ccc3c(Nc3ccc(O)c(CN4CCN(C)CC4)c3)c2c1 | 2 | 4.3* | 5 | -1 | 1
S=C(NN=C(C1CC1)C1CC1)Nc1ccccc1 | 1 | 6.8* | 10 | -1 | -1
Cc1cccc(-c2nc3ccccc3c(=O)n2N)c1 | 0 | 1 | -1 | -1 | 1
COc1ccccc1N1C(=O)S/C(=C\c2cccs2)C1=O | 0 | -1 | 4 | 1.0* | 5
Cc1cccc2nc(CSc3nnc4ccccn34)cn12 | 4 | 2 | 12* | 0 | 5.8*
O=c1cc(-c2ccccc2)oc2ccccc12 | 3 | 6.0* | 7 | -1 | 0
O=C(COC(=O)Cn1cnc2ccccc2c1=O)Nc1ccc(Cl)c(C(F)(F)F)c1 | 0 | 1 | -3 | 1.5* | -1
O=C1CC(=O)C(n2cncn2)C(c2ccc(Cl)cc2)C1 (stereo not drawn) | -1 | 5.8* | -1 | -1 | 2
Cc1ccc2nc(=O)c(NNc3ccccc3)cnc2c1 | 1 | 0 | 6 | 1.0* | 0
CCC(NC(=O)c1ccc2c(ccn2Cc2cccc(-c3ccccc3C(=O)O)c2)c1)c1ccccc1 (stereo not drawn) | -2 | / | -2 | -1 | -1
O=C(NCCc1ccccc1)c1nc(-c2cccs2)no1 | 0 | -1 | 11* | 0 | 2
Cc1ccc(C(=O)/C=C/Nc2ccc3c(c2)OCO3)cc1 | 1 | 1 | 2 | 1.6* | 1
COc1ccc(-c2cc3nc[nH]c(=O)c3s2)cc1 | 1 | -1 | 11* | 0 | 1
O=C(COC(=O)CSc1ccc(F)cc1)NCCCc1ccccc1 | -1 | -1 | 5 | 1.1* | -1
Cc1cc2c(SCC(=O)Nc3cccc(O)c3)ncnc2s1 | 1 | 0 | 2 | 1.4* | 6.4*
COc1cccc(/C(O)=C/c2nc3ccc(C(=O)NCCc4cccc(C)c4)cc3[nH]c2=O)c1 | 1 | 0 | 3 | 1.1* | 1
COc1cc(/C=N/Nc2ccccn2)ccc1OCC(C)C | 3 | 0 | 11* | -1 | 2
Cc1[nH]n(-c2ccccc2)c(=O)c1C=NCC1CCCO1 (stereo not drawn) | 1 | -1 | 3 | 1.0* | 1
Cc1csc2nc(CSc3ccc(Cl)cc3)cn12 | / | 2 | / | / | /
COc1ccc(S(=O)(=O)Nc2c(C(=O)O)[nH]c3ccccc23)cc1 | 0 | 0 | 2 | 0 | 5
COc1ccccc1-c1cccc2c3c([nH]c12)[C@@H]1C[C@H]2[C@@H](C(=O)N1CC3)[C@H](C)ON2C | 0 | / | 1 | -1 | 0
COc1ccc(C(=O)[C@H]2[C@H]3C(=O)N(c4ccc(OC(C)=O)cc4)C(=O)[C@H]3C3C=CC=NN32)cc1 (stereo partly drawn) | -1 | 3 | 2 | 0 | -1
O=C(CSc1nc2ccccc2s1)N1c2ccccc2Sc2ccc(Cl)cc21 | 0 | 0 | 3 | -2 | -2
